Source: PubChem (University of Kansas High Throughput Screening Laboratory)
Sampled rows, rich in hits. Any-hit rate of the full collection: about 3.5%.
mHTT CaM bind: mHTT-calmodulin interaction abrogation; P42858; AlphaScreen His-mHTT/GST-CaM binding, luminescence; inhibition, % at 15 µM; 190,000 tested, 3.6% active; AID 1671202;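 note: 0% = both proteins with DMSO and 100% = one protein alone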
Pf apPOL block: Pf-apPOL DNA polymerase inhibition; Recombinant Pf-apPOL, molecular beacon fluorescence, 1.5 h; AID 1794808; 210,000 tested, 0.25% active; inhibition, % at 10 µM
* hit, by the source's call; x = not tested or not shown; ! = not active in a repeat. Cut-off read from the data, not from the text of the source: active = inhibition above about 50%; inactive = the rest.

SMILES | mHTT CaM bind | Pf apPOL block
O=C1N=C(N2CCN(Cc3ccccc3)CC2)S/C1=C\c1ccccc1 | 40.0 | -0.4
Cc1c(C)c2cc3c(-c4ccc(F)cc4)coc3cc2oc1=O | 1.0 | -3.3
Oc1c(C(c2ccncc2)N2CCOCC2)ccc2cccnc12 (stereo not given) | 100.0* | -5.5
CN(CC(=O)NCc1cccs1)c1nc2ccccc2s1 | -16.2 | -14.2
COc1cccc2c1NC(c1cccc(Br)c1)C1CC=CC21 (stereo not given) | 53.0* | -11.0
Cc1sc2ccn(Cc3ccc(F)cc3)c(=O)c2c1C(=O)N1CCCC(C)C1 (stereo not given) | 65.5* | 1.3
CCOc1ccc(S(=O)(=O)N=C2C=C(Nc3ccc(O)cc3)C(=O)c3ccccc32)cc1 | 94.0* | -0.2
CC(C)Cn1cc(C(=O)NCc2ccc(F)cc2Cl)c2c3ccccc3n(C)c2c1=O | -4.0 | -14.9
COc1ccc(-n2c(SCc3ccc([N+](=O)[O-])cc3)nnc2-c2ccncc2)cc1 | 19.7 | -4.5
CCOc1ccccc1C(=O)Nc1cc(C)ccn1 | -15.9 | -1.7
COc1cc(C=C2SC(=S)N(CC(=O)O)C2=O)ccc1O | 26.6 | -12.3
Cc1ccc(C)c(C2=NN(C(=O)CN3CCOCC3)C(c3ccccc3F)C2)c1 (stereo not given) | 62.2* | -2.1
COc1ccc(-c2onc(C)c2C(=O)N2CCC(Cc3ccccc3)CC2)cc1 | 99.1* | -0.4
C=C[C@@H]1c2ccccc2N(S(=O)(=O)c2ccc(C)cc2)[C@H](c2ccc(C(F)(F)F)cc2)C1(C#N)C#N | 1.2 | -1.0
CN(C)C1=C(Nc2cccc(I)c2)C(=O)c2ccccc2C1=O | 92.0* | -3.5
Cc1ccc(Sc2cc(C(=O)N3CCOCC3)c3ccccc3n2)cc1 | 1.0 | -5.3
COc1ccc(C(=O)N2CCc3nc(-c4ccccc4)ncc3C2)c(C)c1 | 2.1 | -1.2
O=C(CSc1nnc(Cn2ccc(=O)[nH]c2=O)o1)Nc1ccc(Cl)cn1 | -17.0 | 0.4
Cc1ccc(C(=O)N2CCC(CCNS(=O)(=O)c3cccc(C#N)c3)CC2)cc1 | 50.4* | -3.7
CCOCCCN(Cc1ccco1)C(=O)c1noc2c1CCCC2 | 17.0 | 0.5
CC1(C)CC(=O)C(=C(O)c2ccccc2)C(=NCCO)C1 | -4.7 | -1.1
CC(C)c1ccc(-n2ccnc(NC(=O)c3ccccn3)c2=O)cc1 | 91.1* | -21.9
COc1ccc(C=Nc2c(-c3ccco3)nc3ccccn23)cc1OC | 33.0 | -6.5
O=C(C(Cc1ccccc1)N1C(=O)c2ccccc2C1=O)N1CCN(c2ccc(F)cc2)CC1 (stereo not given) | 50.9* | -13.7
COc1ccc(NC(=O)c2ccc(OC)c(S(=O)(=O)N3CCOCC3)c2)cc1 | 7.4 | 0.8
SMILES | mHTT CaM bind | Pf apPOL block
Nc1nc2ccccc2n1Cc1ccccc1 | 3.1 | -4.1
COc1ccc(Br)cc1/C=C1\C(=O)Nc2ccc(Br)cc21 | 5.0 | -36.8
Cc1ccccc1N=C1Nc2ccccc2N[C@]12C[C@H]1CCCC(=O)N3CC[C@@H](C2)[C@@H]13 | 14.7 | -1.2
Cc1nc2c(C(=O)NCCc3ccccc3)c[nH]n2c(=O)c1Cc1ccccc1F | 29.0 | -5.3
COc1ccccc1CNC(=O)c1cnn2c(C)c(Cc3cc(C)ccc3C)c(C)nc12 | 0.0 | -11.9
O=C(c1cc(-c2ccccc2)nc2ccccc12)N1CCCC1 | 8.3 | 8.5
O=C1Nc2ccc(Cl)cc2/C1=C/c1ccccc1Cl | 38.0 | -0.3
CCc1ccc(-c2cncc(CN3CCC(C(N)=O)CC3)c2)cc1 | 2.4 | -9.8
COc1ccc(-c2ccc(C(=O)N3CCc4ccccc4C3)s2)c(OC)c1OC | 83.4* | -5.2
CCCCC(=O)NC(c1ccc(Cl)cc1)c1ccc2cccnc2c1O (stereo not given) | 17.0 | 0.8
O=C(Nc1ccc(N2CCOCC2)cc1)c1ccccc1F | 3.8 | -0.5
COc1cc(O)c(C(CCN2CCOCC2)c2ccc(N(C)C)cc2)c(OC)c1 (stereo not given) | 58.3* | -6.6
O=C1C2CC(Br)C(Br)CC2C(=O)N1CC1CCCO1 (stereo not given) | -1.0 | 2.2
CCC(CC)C(=O)N1CCc2c(c(C(=O)NCc3ccc(F)cc3)nn2C)C1 | 58.0* | -8.5
COc1ccc(-c2nc3cccnc3n2C2CCN(C(=O)c3cc(F)cc(F)c3)C2)cc1 (stereo not given) | 52.7* | 0.3
Cn1nc(C(=O)NCc2ccc3c(c2)OCO3)c2c1CCN(C(=O)C1CCCCC1)C2 | 72.0* | -11.8
COc1ccc(S(=O)(=O)N=C2C(C)=CC(=O)C(S(=O)(=O)c3ccccc3)=C2C)cc1 | 30.0 | -1.3
CC1(C)CC(=O)C2=C(C1)N=C1c3ccccc3C(=O)C1C2c1ccc([N+](=O)[O-])cc1 (stereo not given) | 35.0 | -3.2
CC(C)CC(C(O)=C(C#N)c1nc2ccccc2[nH]1)N1C(=O)c2ccccc2C1=O (stereo not given) | 92.4* | -4.1
Cc1sc2nc(C3CC3)nc(N3CCN(C(=O)C(C)C)CC3)c2c1C | 21.2 | 2.7
Cn1ccc2c(N3CCCC3)cc3c(c21)C1CCC3C1 (stereo not given) | 25.0 | 0.9
O=C(Nc1ccc2c(c1)OCO2)N1CCCC1c1ccccc1Cl (stereo not given) | 7.9 | -1.1
CC(=O)C1=C(C)NC(SCC(=O)c2ccc(Cl)c(Cl)c2)=C(C#N)C1c1ccco1 (stereo not given) | 54.2* | 2.1
Cn1c(=O)cc2c3c(c(Br)ccc31)C(=O)c1ccccc1-2 | 2.0 | -1.6
COC(=O)Oc1ccc2c(=O)c(Oc3ccc(C)cc3)coc2c1 | 80.0* | 15.8
SMILES | mHTT CaM bind | Pf apPOL block
CC(=O)Nc1cccc(N=Cc2cc(Cc3ccccc3)cc([N+](=O)[O-])c2O)c1 | 51.0* | -6.6
O=c1oc2c(-c3cccc(C(F)(F)F)c3)cc(O)cc2s1 | 40.0 | 1.2
COc1ccccc1OCC(=O)N1CCC(Cn2c(C(F)(F)F)nc3ccccc32)CC1 | -3.9 | -1.4
COc1ccc(-n2nc(C(=O)Nc3ccc(F)cc3)c3ccccc3c2=O)c(OC)c1 | -7.0 | -4.3
Cc1ccc(C(=O)CC(=O)c2ccccc2C)c(O)c1 | 37.3 | 4.0
COc1cccc(C2=N/C(=C\c3ccc(C(C)C)cc3)C(=O)O2)c1 | 6.0 | 2.0
CCOC(=O)C1CCCCN1 (stereo not given) | -4.5 | -0.9
O=C1C[C@H]2C=CCc3cccc(c32)CN1Cc1ccc(F)cc1 | 32.5 | -7.6
CC(=O)Nc1ccc(SC[C@H](Cc2ccccc2)N2CCN(CCc3ccccc3)CCC2=O)cc1 | 99.9* | -2.7
CN(C)c1ccc(-c2noc(-c3ccc(Br)cc3)n2)cc1 | 78.6* | -0.6
N#CC1=C(N)SC(N)=C(C#N)C1c1ccc(O)cc1 | 6.6 | 2.8
CCCC(=O)NC(c1ccc(N(C)C)cc1)c1cc(Cl)c2cccnc2c1O (stereo not given) | 43.0 | -1.7
O=C(CSCC(=O)Nc1ccccc1)NNC(=S)Nc1ccccc1 | x | -17.9
Cc1ccc(C(=O)N2CCCC2c2ccccc2C)cc1 (stereo not given) | -9.3 | 0.0
COc1ccc2c(c1)c(CN1CCC(C(=O)NCc3ccccc3C)CC1)cn2C | 7.5 | -0.3
CN(C)c1ncnc2c1C(c1ccccc1)c1c(ncnc1N(C)C)O2 | 23.0 | 37.1
O=[N+]([O-])c1cc(Cc2ccccc2)ccc1O | 25.9 | 7.1
Cc1ccc(C)c(-c2csc(Nc3ccc(Cl)cc3)n2)c1 | 66.6* | -5.4
C=CCc1ccccc1OCC(O)CN1CCN(c2ccccc2OC)CC1 (stereo not given) | 42.9 | -7.9
O=C(NCCc1ccccc1)N1CCCn2nc(-c3ccncc3)cc2C1 | 5.4 | 1.5
